A short description of this test: qHTS Assay for Lipid Storage Modulators (AID 1519). For activity change, negative = inhibition: % is set by controls: 0 for no effect and ±100 for the full control effect. The following applies: Drosophila S3 cells, BODIPY lipid droplet/cell ratio, laser cytometry, cells loaded with oleic acid. An excerpt:
NIH Molecular Libraries Probe Production Centers Network [MLPCN]
NIH Chemical Genomics Center [NCGC]
Assay Submitter (PI): Beller, Mathias; Max-Planck-Institut fur Biophysikalische Chemie
NCGC Assay Overview: Storing lipids as a reservoir for energy or the anabolism of elementary metabolites is a common feature of probably all cells and is conserved from bacteria to humans. The universal cellular lipid storage organelle is the so-called lipid storage droplet (LD). Although ubiquitous, LDs share a simple structure composed of a hydrophobic core that harbors the storage lipids, which is shielded by a droplet-specific phospholipid monolayer to which proteins are attached. The current model of LD biogenesis involves an incorporation of the lipid core into the membrane leaflets of the endoplasmic reticulum (ER) followed by a subsequent budding-like maturation of a LD, which ultimately pinches off. Once released, LD volume can increase by localized lipogenesis or fusion of existing droplets. Storage lipids are re-mobilized enzymatically by lipase activity. Lipase regulation in the adipocyte is heavily studied and involves multiple components including catecholamine signaling, the LD-associated proteins Perilipin and comparative gene identification-58 (CGI-58) and at least two lipases named hormone sensitive lipase (HSL) and adipocyte triglyceride lipase (ATGL). LD regulation outside of the adipocyte is poorly understood and only few components are known. However, there is an urgent need to learn more about ectopic fat depots as mislocalized storage of lipids, for example in the liver or muscle, is an eminent health problem associated with insulin resistance or the metabolic syndrome. We developed a laser-scanning cytometer assay to enable 1,536-well screening and combined the results of the small molecules screen with an RNAi database based on lipid storage.
NCGC Assay Protocol Summary:
We dispensed 4 uL of cells at 1.25 x 10^6 cells/mL into LoBase Aurora COC 1,536-well plates (black walled, clear bottom) with a bottle-valve solenoid-based dispenser (Aurora) to obtain 5,000 cells/well. Triacsin C (Sigma-Aldrich T-4540), an inhibitor of long-chain fatty acyl CoA synthetase that blocks synthesis of triglycerides, was used as a positive control for lipid under-storage. A total of 23 nL of compound solution of different concentrations were transferred to the assay plates using a Kalypsys pin tool equipped with a 1,536-pin array containing 10-nL slotted pins (FP1S10, 0.457-mm diameter, 50.8 mm long; V&P Scientific). One microliter of oleic acid (400 uM) was added, and the plate was lidded with stainless steel rubber gasket lined lids containing pinholes. […] Fluorescence was detected by excitation of the fluorophores with a 488-nm laser on an Acumen Explorer (TTP Lab Tech). The total intensity in channel 1 (500-530 nm) reflected lipid droplet accumulation. […] The ratio of the total intensity in PMT channel 1 over total intensity of channel 3 was also calculated. Percent activity was computed relative to an internal control (100% inhibited lipid droplet deposition due to the presence of 20 uM Triacsin C), which was added to 32 wells/plate.

Where [1] appears, read: measured here: cell count channel max response.
The mark [2] stands for this setting: measured here: lipid channel max response.

From PubChem BioAssay (NCATS) come the findings set out here.

Inconclusive results are not listed. Active and inactive are the calls of the source. Calls come from the whole dose curve.

In the case of `c1cncc(C2=NCCC2)c1`, for the setting “at 25.7 µM (top of the series)”, the activity change, negative = inhibition was -0.221% (inactive). Moreover, the max response is -18.1% under setting [1] and -18.1% under setting [2].

In the case of `COC1C(O)C(C)O[C@@H](OC2CC[C@@]3(C)C4CC[C@]5(C)C(C6=CC(=O)OC6)CC[C@@]5(O)C4CC[C@@H]3C2)C1O` (some centres not stated), the activity change, negative = inhibition (at 57.5 µM (top of the series)) is 8.72% (inactive). The max response under setting [1] worked out at 8.32% and the max response under setting [2] was found to be 14.8%.

As for `C=CCSSCC=C`, for the setting “at 57.5 µM (top of the series)”, the activity change, negative = inhibition was 11.8% (inactive). Also, the max response reads like this: under setting [1], 5.28%; under setting [2], 18.2%.

Turning to `CC(=O)O[C@@H]1CN2CCC1CC2`, under “at 57.5 µM (top of the series)”, the activity change, negative = inhibition was 2.83% (inactive). The max response reads like this: under setting [1], -10.5%; under setting [2], -8.98%.

Take `CP(=O)(O)CCCN`: the activity change, negative = inhibition (at 57.5 µM (top of the series)) was -0.195% (inactive). Further, the max response came out at 3.46% under setting [1] and 4.47% under setting [2].

As to `C=CCN1C[C@H](C)N([C@@H](c2ccccc2)c2ccc(C(=O)N(CC)CC)cc2)C[C@H]1C`, the activity change, negative = inhibition (at 57.5 µM (top of the series)) was 7.78% (inactive). Further, the max response is, setting by setting: under setting [1], 14.7%; under setting [2], 20%.

Regarding `O=C(O)CF`, the activity change, negative = inhibition (at 57.5 µM (top of the series)) is 3.91% (inactive). The max response was 8.93% under setting [1] and 13% under setting [2].

`COc1ccc(-n2nc(C(F)(F)F)cc2-c2ccc(Cl)cc2)cc1`: the activity change, negative = inhibition (at 57.5 µM (top of the series)) was -0.483% (inactive). Also, the max response by setting is: under setting [1], -38.3%; under setting [2], -37.8%.

Turning to `Cl.Cl.Cl.Cl.Cl.Cl.N.N.N.N.NNNNN.NNNNN.O.O.[Ru].[Ru].[Ru]`, the activity change, negative = inhibition (at 57.5 µM (top of the series)) is -5.89% (inactive). The max response is -27.5% under setting [1] and -31.1% under setting [2].

Regarding `N[C@@H](Cn1ccc(=O)n(Cc2ccc(C(=O)O)cc2)c1=O)C(=O)O`, under “at 57.5 µM (top of the series)”, the activity change, negative = inhibition was 0.903% (inactive). Further, the max response is -1.53% under setting [1] and -1.3% under setting [2].

Turning to `CCCN[C@@H]1CCc2c(OC)cccc2[C@@H]1C`, the activity change, negative = inhibition (at 57.5 µM (top of the series)) is -0.687% (inactive). The max response under setting [1] was -20.9% and the max response under setting [2] is -24%.

`C=CCN1CCC2(C)c3cc(O)ccc3C[C@H]1[C@H]2C`: the activity change, negative = inhibition (at 57.5 µM (top of the series)) was -8.46% (inactive). In addition, the max response runs as follows: under setting [1], 25.8%; under setting [2], 17%.

Take `C[C@H](N)Cc1c[nH]c2ccc(O)cc12`: the activity change, negative = inhibition (at 57.5 µM (top of the series)) was 0.648% (inactive). In addition, the max response was 20.6% under setting [1] and 23.2% under setting [2].

On to `O[C@@H]1[C@H](O)[C@H]2[C@@H](O)CCN2C[C@@H]1O`, for which, for the setting “at 57.5 µM (top of the series)”, the activity change, negative = inhibition was -2.53% (inactive). For the same compound, the max response is, setting by setting: under setting [1], 7.43%; under setting [2], 6.33%.
